CCT modulator – changes cytosolic chaperonin activity; purified chaperonin ATPase assay, HTRF ADP detection, 30 min; activity change, % (test concentration not listed), hits read low; AID 651819; 0.3% of 360,000 active; in the data active means activity change below about -30%; further: on the % scale 0 is the no-effect control and ±100 the full control effect
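TRiC at 40 or 20 nM final (batch-dependent) in 30 mM Tris pH 7.4, 100 mM KCl, 5 mM MgCl2, 1 mM DTT, with compound at single 76 uM and 10 uM ATP, 30 min at 37 deg C. ADP detected by HTRF Transcreener, 665/615 ratio.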
Akt phos inh – Akt phosphorylation inhibition; Neuro2A IGF-stimulated pAkt S473 HTRF, 20 min; hits give low values; activity change, % for hits at 50 µM; 0.32% of 360,000 active; AID 651550; in the data active means activity change below about -80%; inconclusive means mostly about -51% to -80%; further: on the % scale 0 is the no-effect control and ±100 the full control effect
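Neuro2A cells (4,500/well, DMEM with 0.5% FBS) were treated with compound at a single 50 µM final concentration, stimulated with 6 nM IGF for 20 min at 37 °C, and lysed. Phospho-Akt Ser473 was read by HTRF as 665/615 ratio ×10^4.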
Epigenetic reg – regulators of epigenetic silencing causing reporter derepression in mouse cells | murine LDR cells, GFP reporter derepression, 30 h | Potency, µM (series often up to 53.9 µM), inactives show at the highest dose GFP activation, hits mostly activators | 0.2% of 280,000 active; further: potency means the concentration at half of the fitted maximal effect; % of control where 0% means no effect; nearly all actives have a fitted effect of over 60% in size
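GFP-positive cell count by laser-scanning cytometry (objects 20–120 um) after 30 h, 37 C compound exposure of murine LDR cells; reporter is CMV-GFP integrated at a silenced locus, inducible by HDAC or DNMT inhibitors.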
MBNL1-CUG inh – inhibitors of human MBNL1 binding to CUG repeat RNA | Q9NR56 | TR-FRET MBNL1-His/biotin-(CUG)12 binding, 665/545 ratio | Potency, µM (highest dose often 57.5 µM), for the others: at the highest dose activity change, negative = inhibition, most hits filed as inhibitors | 0.036% of 280,000 active; active means well fitted inhibition curve with a large enough effect in the signal ratio, with a control signal flat, not every such curve was filed as active; inconclusive means small, poorly fitted or top-dose-only effect, or effect the other way, or a change in a side signal; inactive means no such curve, though single readings can be large or run the other way; the % refers to the signal ratio; further: potency means the concentration at half of the fitted maximal effect; on the % scale 0 is the no-effect control and ±100 the full control effect
Target sequence (Q9NR56 whole entry, looked up): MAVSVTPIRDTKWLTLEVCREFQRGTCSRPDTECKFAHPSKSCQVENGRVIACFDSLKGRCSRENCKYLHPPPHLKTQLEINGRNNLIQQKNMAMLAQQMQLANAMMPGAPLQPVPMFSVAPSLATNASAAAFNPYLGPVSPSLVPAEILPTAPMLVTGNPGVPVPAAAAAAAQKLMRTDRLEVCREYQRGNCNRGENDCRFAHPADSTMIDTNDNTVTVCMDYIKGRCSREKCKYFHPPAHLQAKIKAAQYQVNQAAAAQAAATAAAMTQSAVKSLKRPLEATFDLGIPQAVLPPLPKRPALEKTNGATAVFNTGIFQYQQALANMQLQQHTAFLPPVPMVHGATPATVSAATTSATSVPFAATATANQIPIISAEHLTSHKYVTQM
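TR-FRET readout: Ex 340 nm, 665/545 nm emission ratio, normalized to buffer-only (basal) and MBNL1-(CUG)12 controls. Complex of MBNL1-His with Biotin-(CUG)12, compounds 92 nM–58 uM, incubated 60 min at room temperature.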
Mm-Cpn inhibitor – inhibitors of Methanococcus maripaludis chaperonin TRiC (MmCpn); purified Mm-Cpn ATPase, ADP Transcreener TR-FRET; 0.031% of 330,000 active; Potency, µM (series often up to 76.9 µM), for the others: at the top dose activity, negative = inhibition, usual class: inhibitors; further: potency means the concentration at half of the fitted maximal effect; on the % scale 0 is the no-effect control and ±100 the full control effect; nearly all actives have a fitted effect of over 80% in size
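Measured: ADP formation by purified Mm-CPN. Conditions: 25 nM protein, 10 uM ATP, Tris pH 7.4 with Mg2+, K+ and DTT, 37°C for 30 min. Detection: Transcreener HTRF after 30 min at room temperature.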
uPA generation – inhibitors of cell surface uPA generation; cell surface uPA generation assay, qHTS; 0.31% of 330,000 active; Potency, µM (titrated, usually from 38.3 µM), inactives show top-dose activity change, negative = inhibition, usual class: inhibitors; active means well fitted inhibition curve with a large enough effect; inconclusive means small, poorly fitted or top-dose-only effect; inactive means no such curve, though single readings can be large or run the other way; tested in mouse RAW 264.7 cells; further: potency means the concentration at half of the fitted maximal effect; on the % scale 0 is the no-effect control and ±100 the full control effect; nearly all actives have a fitted effect of over 55% in size
* marks the source's active call; other numbers are inactive results; i = inactive; ? = inconclusive; nt = not tested or not shown. A selection: hits, their analogues and other compounds. The true share with any hit is near 0.97%. Unless noted, the call rests on the fitted dose curve; in most records, active means well fitted curve in the direction sought with a large enough effect; inconclusive means small, poorly fitted or top-dose-only effect, or another doubt; inactive means no such curve, though single readings can be large; an effect the other way counts as inactive or inconclusive.

SMILES	CCT modulator	Akt phos inh	Epigenetic reg	MBNL1-CUG inh	Mm-Cpn inhibitor	uPA generation
CC(=O)Nc1ccc(NC(=O)C(c2ccccc2)N2Cc3ccccc3C2=O)cc1 (stereo not given)	nt	nt	0%	nt	nt	nt
CCOc1ccc(N=C2NC(=O)S/C2=C\c2ccc(N(C)C)cc2)cc1	1	i	7.9µM*	26%	-7%	-4%
O=c1c(-c2ccc(O)cc2)coc2cc(OC3OC(CO)C(O)C(O)C3O)cc(O)c12 (stereo not given)	2	i	0%	?	1%	4.5µM*
CC1CN(C(=O)CCC(=O)N2CCCCC2)c2ccccc2O1 (stereo not given)	-3	i	nt	-8%	1%	6%
COC(=O)[C@@]1(Cc2ccccc2)[C@H]2c3cc(C(=O)N4CCCC4)[nH]c3C[C@H]2CN1C(=O)c1ccccc1	nt	nt	0%	nt	nt	nt
CCC1S/C(=C(\C#N)C(=O)NCc2ccco2)N(c2ccc(Br)cc2)C1=O (stereo not given)	-2	-107%*	-1%	1%	-11%	6%
CC(C)Cc1cc(C(=O)Nc2cc(C(F)(F)F)ccc2Cl)no1	-2	i	12%	-2%	-12%	3%
Cc1cc2ccccc2n1CCNC(=O)c1ccccc1	-1	i	-2%	43%	40µM*	8%
COc1cc(C2OC(=O)c3c2ccc(OC)c3OC)ccc1O (stereo not given)	nt	nt	nt	nt	-6%	nt
CCOC(=O)C1C(=O)C=C(/C=C/c2ccc(N(C)C)cc2)CC1c1ccccc1 (stereo not given)	-4	i	22µM*	2%	-1%	-2%
O=C(CCC1COc2ccccc2O1)N1CCCC1 (stereo not given)	-1	-100%*	1%	3%	1%	-2%
O=C(CN1C2CCC1CC(NC(=O)Nc1ccccc1)C2)NCc1ccco1 (stereo not given)	0	-107%*	-1%	-7%	0%	5%
COc1cc(C2C(=O)N(C3CCCCCC3)CC(=O)N2Cc2ccccc2)ccc1OC(C)C (stereo not given)	nt	nt	1%	nt	nt	nt
O=C(COc1ccc(Cl)cc1)Nc1nc(-c2ccc(S(=O)(=O)N3CCOCC3)cc2)cs1	-1	i	-2%	440%	45µM*	nt
O=C(COC(=O)c1cccc([N+](=O)[O-])c1)Nc1ccc(Cl)cn1	-42*	i	nt	nt	2%	-2%
O=C(Nc1ccc(Cl)cc1)C1CCCN(S(=O)(=O)c2ccc3[nH]c(=O)ccc3c2)C1 (stereo not given)	nt	nt	9%	nt	nt	nt
COc1ccc(-c2nc3ccccc3s2)cc1	1	i	-1%	-6%	-2%	3.5µM*
CNc1nc(-c2ccccc2)cc(C)c1S(C)(=O)=O	2	i	-2%	2%	-3%	1%
CC1CCN(C(=O)COC(=O)CCCN2C(=O)c3cccc4cccc(c34)C2=O)CC1	-94*	i	nt	?	3%	16%
Cc1cccc2nc(CNC(=O)CC3C(=O)NCCN3Cc3cccc(F)c3)cn12 (stereo not given)	-43*	nt	nt	3%	-1%	2%
Cc1cc(C)c(C#N)c(SCC(=O)c2cccs2)n1	1	i	?	?	-4%	-8%
O=C(N/N=C/c1ccc([N+](=O)[O-])o1)c1ccc(O)cc1	0	i	-3%	?	-2%	7.1µM*
CCOC(=O)C1CCCN(Cc2nc(N)nc(Nc3ccccc3)n2)C1 (stereo not given)	-1	-96%*	-6%	1%	1%	-4%
Cc1cc2ccccc2n1CCNC(=O)c1ccc(Br)cc1	nt	nt	-3%	nt	nt	nt
CC(=O)c1cccc(NC(=S)NC(=O)c2ccc(C)cc2)c1	3	i	0%	-8%	-2%	-5%
C=CCn1c(SCC(=O)Nc2sccc2C(N)=O)nc2sc(CC)cc2c1=O	0	-111%*	0%	4%	-1%	-19%
Cc1nnc(SCC(=O)NC23CC4CC(CC(C4)C2)C3)n(N)c1=O	-42*	i	1%	-4%	0%	3%
